Reference: PubChem BioAssay (NCATS)
Inconclusive results are not listed. Calls of active or inactive are those of the source. Unless noted, the call rests on the fitted dose curve.

Legend:
[1] = molecular target: Lysosomal acid glucosylceramidase (Homo sapiens) (UniProt P04062); test: Glucocerebrosidase-p2 (AID 348; in the data active means potency below about 10 µM; further: potency means the concentration at half of the fitted maximal effect); conditions: purified GBA, blue fluorogenic substrate, 40 min
Chain of Lysosomal acid glucosylceramidase (Homo sapiens) (P04062 whole entry, looked up): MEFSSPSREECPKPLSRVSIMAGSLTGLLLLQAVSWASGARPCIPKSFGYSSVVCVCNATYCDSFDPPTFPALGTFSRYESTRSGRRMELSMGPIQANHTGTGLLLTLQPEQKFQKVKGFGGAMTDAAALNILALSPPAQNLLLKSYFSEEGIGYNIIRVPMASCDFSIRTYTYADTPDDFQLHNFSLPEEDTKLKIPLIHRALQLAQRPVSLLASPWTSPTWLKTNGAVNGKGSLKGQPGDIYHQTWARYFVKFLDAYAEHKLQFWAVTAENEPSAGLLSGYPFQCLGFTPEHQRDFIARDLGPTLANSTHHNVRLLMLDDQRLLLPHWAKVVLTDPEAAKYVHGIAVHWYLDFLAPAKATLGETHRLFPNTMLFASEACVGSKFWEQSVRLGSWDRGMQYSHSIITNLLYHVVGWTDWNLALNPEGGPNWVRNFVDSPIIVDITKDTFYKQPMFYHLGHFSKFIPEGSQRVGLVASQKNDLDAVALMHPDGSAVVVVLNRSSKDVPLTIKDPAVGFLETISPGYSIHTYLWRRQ
How it was run: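 Normal human glucocerebrosidase (0.2 nM) with blue fluorogenic substrate (80 uM final) in citrate/phosphate pH 5.9 with 10mM sodium taurocholate, 0.01% tween-20; 40 min RT, NaOH/glycine stop; fluorescence Ex 365/Em 440; AC50 from a titration from 0.6 nM upwards.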

[2] = AP1 Signaling Pathway (AID 357; active means well fitted curve in either direction with a large enough effect, not every such curve was filed as active;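 further: ME-180 reporter cells stimulated with EGF at its EC50 level; on the % scale 0 is the no-effect control and ±100 the full control effect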); conditions: ME-180 AP-1-bla reporter, EGF-induced, beta-lactamase ratio, 5 h; at 7.69 µM (top of the series) unless noted
How it was run: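 Cells are seeded overnight, exposed to compound titrations and an EC50 level of EGF for 5 hours at 37 °C, then loaded with CCF4 dye for 2.5 hours. Beta-lactamase activity under the AP-1 element is read as a blue/green ratio.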

[3] = molecular target: Cytochrome P450 1A2 (Homo sapiens) (UniProt P05177); test: p450-cyp1a2 (AID 410); conditions: recombinant CYP1A2, luciferin-ME demethylation, luminescence; series mostly up to 57 µM; further: potency means the concentration at half of the fitted maximal effect;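 on activity change, negative = inhibition: -100% = full effect of reference inhibitor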
Chain of Cytochrome P450 1A2 (Homo sapiens) (P05177 whole entry, looked up): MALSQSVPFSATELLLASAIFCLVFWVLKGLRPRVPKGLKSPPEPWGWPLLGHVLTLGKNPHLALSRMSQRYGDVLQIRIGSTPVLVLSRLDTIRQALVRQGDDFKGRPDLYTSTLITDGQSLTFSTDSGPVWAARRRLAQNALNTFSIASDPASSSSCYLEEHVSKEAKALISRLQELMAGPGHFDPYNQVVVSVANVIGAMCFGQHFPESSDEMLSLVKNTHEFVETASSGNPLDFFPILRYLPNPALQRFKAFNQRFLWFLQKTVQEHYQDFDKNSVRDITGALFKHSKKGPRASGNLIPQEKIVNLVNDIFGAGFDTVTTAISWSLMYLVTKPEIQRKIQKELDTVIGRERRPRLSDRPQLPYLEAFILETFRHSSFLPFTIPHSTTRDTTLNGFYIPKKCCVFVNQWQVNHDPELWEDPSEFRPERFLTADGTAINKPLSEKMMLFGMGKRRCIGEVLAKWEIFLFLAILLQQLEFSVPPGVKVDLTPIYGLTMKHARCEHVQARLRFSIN
How it was run: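 O-Demethylation of luciferin 6' methyl ether by human CYP1A2 is monitored as luciferase luminescence. Substrate sits at Km (100uM); enzyme is 20nM. Values are scaled to 57 uM furafylline as maximal inhibition.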

[4] = Stat Signaling Pathway (AID 446; active means well fitted curve in either direction with a large enough effect, not every such curve was filed as active;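 further: ME-180 cervical cancer cells given 40 pM IL-6 alongside compound; SIE-controlled beta-lactamase reporter measured as 460/530 nm FRET emission ratio; on the % scale 0 is the no-effect control and ±100 the full control effect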); conditions: ME-180 SIE beta-lactamase reporter, IL-6 stimulated, 5 h; at 7.69 µM (top of the series) unless noted
How it was run: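 Emission at 460 and 530 nm (excitation 405 nm) reports SIE-controlled beta-lactamase in ME-180 cells. Cells received compound with 40 pM IL-6 for 5 hrs at 37 C; data scaled between 300 pM IL-6 and 125 nM JAK-inhibitor controls.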

[5] = molecular target: Glucocorticoid receptor (Homo sapiens) (UniProt P04150); test: GR-EFC Redistribution (AID 451); conditions: CHO-K1 GR-EFC translocation, beta-gal luminescence, 2 h; further: potency means the concentration at half of the fitted maximal effect
Chain of Glucocorticoid receptor (Homo sapiens) (P04150 whole entry, looked up, the tested form may be a part): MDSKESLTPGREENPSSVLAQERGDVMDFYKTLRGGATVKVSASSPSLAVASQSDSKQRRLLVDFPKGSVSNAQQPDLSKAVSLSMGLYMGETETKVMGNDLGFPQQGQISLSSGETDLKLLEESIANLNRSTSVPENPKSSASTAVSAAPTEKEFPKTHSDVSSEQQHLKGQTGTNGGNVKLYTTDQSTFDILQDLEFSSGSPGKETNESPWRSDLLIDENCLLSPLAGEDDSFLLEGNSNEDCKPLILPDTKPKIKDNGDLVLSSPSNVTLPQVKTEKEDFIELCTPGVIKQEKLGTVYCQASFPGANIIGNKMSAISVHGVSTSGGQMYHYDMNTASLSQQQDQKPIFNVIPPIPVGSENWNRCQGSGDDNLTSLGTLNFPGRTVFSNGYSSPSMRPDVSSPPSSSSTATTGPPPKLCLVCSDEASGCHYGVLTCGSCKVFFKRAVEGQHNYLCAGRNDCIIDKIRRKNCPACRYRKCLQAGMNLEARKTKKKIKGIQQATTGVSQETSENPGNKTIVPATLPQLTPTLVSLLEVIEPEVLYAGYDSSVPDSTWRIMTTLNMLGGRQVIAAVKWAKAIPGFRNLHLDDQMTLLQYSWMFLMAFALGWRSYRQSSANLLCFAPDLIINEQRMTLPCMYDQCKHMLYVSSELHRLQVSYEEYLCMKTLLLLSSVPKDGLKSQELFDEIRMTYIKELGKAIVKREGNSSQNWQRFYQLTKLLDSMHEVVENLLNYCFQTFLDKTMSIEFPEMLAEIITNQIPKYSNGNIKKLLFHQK
How it was run: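 Translocation of GR-ED fusion to nuclear EA restores b-gal, read by luminescence after 1 h room-temperature detection. Engineered CHO-K1 biosensor cells, 1,000/well, exposed 2 h at 37 C to titrations up to 46 uM final.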

[6] = molecular target: Mitogen-activated protein kinase 10 (Mus musculus) (UniProt Q61831); test: JNK3 AlphaScreen Assay (AID 530; active means well fitted curve in either direction with a large enough effect, not every such curve was filed as active;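 further: kinase came from lysate of stimulated human HepG2 cells; signal reports phosphorylation of biotinylated GST-cJun 1-79 at Ser73 with 10 µM ATP; on the % scale 0 is the no-effect control and ±100 the full control effect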); conditions: JNK3 lysate, c-Jun phosphorylation; series mostly up to 57.1 µM
How it was run: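 qHTS titrations with 15 min compound pre-incubation before adding ATP (10 uM final). Read-out: AlphaScreen of Ser73-phosphorylated biotin-GST-cJun using HepG2 lysate JNK3 activated by IL-1β and TNFα.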

[7] = molecular target: 3',5'-cyclic-AMP phosphodiesterase 4B (Homo sapiens) (UniProt Q07343); test: qHTS Assay for Inhibitors of PDE-IV (AID 607; active means well fitted activation curve with a large enough effect in the main read-out, with a control signal flat, not every such curve was filed as active; further: % of control where 0% means no effect); conditions: HEK293 ACTOne CNG channel cells, membrane potential fluorescence; series mostly up to 22.9 µM
Chain of 3',5'-cyclic-AMP phosphodiesterase 4B (Homo sapiens) (Q07343 whole entry, looked up): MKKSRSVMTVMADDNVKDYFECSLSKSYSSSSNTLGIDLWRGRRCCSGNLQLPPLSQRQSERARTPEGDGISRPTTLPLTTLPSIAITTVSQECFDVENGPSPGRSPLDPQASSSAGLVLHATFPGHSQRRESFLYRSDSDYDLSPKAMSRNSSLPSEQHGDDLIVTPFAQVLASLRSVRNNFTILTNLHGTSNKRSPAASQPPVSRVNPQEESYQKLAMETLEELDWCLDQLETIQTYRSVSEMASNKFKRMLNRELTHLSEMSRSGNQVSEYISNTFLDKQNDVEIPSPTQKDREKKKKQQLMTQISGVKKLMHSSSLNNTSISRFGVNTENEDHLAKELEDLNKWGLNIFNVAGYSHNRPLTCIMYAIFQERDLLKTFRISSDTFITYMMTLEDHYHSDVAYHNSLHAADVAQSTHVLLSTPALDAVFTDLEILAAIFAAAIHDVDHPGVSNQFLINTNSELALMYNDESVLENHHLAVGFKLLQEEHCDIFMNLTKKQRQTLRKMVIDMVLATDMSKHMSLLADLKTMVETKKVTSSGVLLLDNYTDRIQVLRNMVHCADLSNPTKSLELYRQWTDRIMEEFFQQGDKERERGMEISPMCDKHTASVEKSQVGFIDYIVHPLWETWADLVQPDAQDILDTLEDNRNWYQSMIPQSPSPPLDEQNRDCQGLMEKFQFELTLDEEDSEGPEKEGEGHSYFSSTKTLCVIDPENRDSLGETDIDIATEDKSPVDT
How it was run: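 The readout is membrane depolarisation from a cAMP-sensing CNG channel, detected with a potential dye at ex 535/em 590. Cells were HEK293-derived (endogenous PDE-IV) at 1000 cells/well, titrated up to 22.9 uM final.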

[8] = molecular target: Cytochrome P450 3A4 (Homo sapiens) (UniProt P08684); test: qHTS Assay for Activators of Cytochrome P450 3A4 (AID 885; active means well fitted curve in the direction sought with a large enough effect; an effect the other way counts as inactive or inconclusive; further: nearly all actives have a fitted effect of over 65% in size); conditions: recombinant CYP3A4, Luciferin-PPXE luminescence, 60 min; series mostly up to 57.1 µM
Chain of Cytochrome P450 3A4 (Homo sapiens) (P08684 whole entry, looked up): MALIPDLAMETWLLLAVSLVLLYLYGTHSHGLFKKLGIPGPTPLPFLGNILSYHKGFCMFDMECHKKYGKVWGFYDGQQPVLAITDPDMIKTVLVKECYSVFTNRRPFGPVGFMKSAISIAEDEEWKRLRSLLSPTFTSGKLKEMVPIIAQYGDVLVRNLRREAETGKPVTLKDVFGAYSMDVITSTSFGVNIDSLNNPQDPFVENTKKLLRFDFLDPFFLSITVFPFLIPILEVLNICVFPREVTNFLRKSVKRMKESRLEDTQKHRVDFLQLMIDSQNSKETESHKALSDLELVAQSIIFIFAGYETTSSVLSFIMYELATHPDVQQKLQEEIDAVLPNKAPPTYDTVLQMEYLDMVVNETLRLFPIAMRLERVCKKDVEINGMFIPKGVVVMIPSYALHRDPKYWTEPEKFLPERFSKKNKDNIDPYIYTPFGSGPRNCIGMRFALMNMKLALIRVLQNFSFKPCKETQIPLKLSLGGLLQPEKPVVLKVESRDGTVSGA
How it was run: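 Activators are scored by enhanced luminescence from CYP3A4 conversion of luciferin-PPXE (25uM, equal to KM) to luciferin, after 60 min at RT with an NADPH-regenerating system.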

[9] = molecular target: Cytochrome P450 2D6 (Homo sapiens) (UniProt P10635); test: qHTS Assay for Inhibitors and Substrates of Cytochrome P450 2D6 (AID 891; active means well fitted curve in the direction sought with a large enough effect; an effect the other way counts as inactive or inconclusive; further: potency means the concentration at half of the fitted maximal effect; nearly all actives have a fitted effect of over 60% in size); conditions: recombinant CYP2D6, luciferin-ME EGE luminescence; series mostly up to 57.1 µM
Chain of Cytochrome P450 2D6 (Homo sapiens) (P10635 whole entry, looked up): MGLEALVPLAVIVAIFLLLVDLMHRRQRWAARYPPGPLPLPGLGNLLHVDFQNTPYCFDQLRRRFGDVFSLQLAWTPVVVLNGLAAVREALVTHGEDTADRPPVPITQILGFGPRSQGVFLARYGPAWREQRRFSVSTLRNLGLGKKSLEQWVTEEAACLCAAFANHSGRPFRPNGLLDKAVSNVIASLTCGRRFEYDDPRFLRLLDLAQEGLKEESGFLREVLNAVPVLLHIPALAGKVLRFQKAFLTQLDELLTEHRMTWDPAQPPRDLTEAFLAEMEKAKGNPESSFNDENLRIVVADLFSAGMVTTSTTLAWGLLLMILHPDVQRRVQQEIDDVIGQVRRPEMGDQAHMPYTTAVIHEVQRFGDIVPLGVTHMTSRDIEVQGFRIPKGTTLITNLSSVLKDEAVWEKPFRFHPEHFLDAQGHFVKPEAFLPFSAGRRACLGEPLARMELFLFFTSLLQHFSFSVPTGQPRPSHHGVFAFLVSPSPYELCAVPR
How it was run: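 Luminescent read-out of luciferin formed by 5 nM human CYP2D6 demethylating 30 uM Luciferin-ME EGE (Km level) over 60 min at room temperature after NADPH regeneration addition. Data normalized to full inhibition by 1.43 uM quinidine.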

[10] = qHTS Assay for Lipid Storage Modulators (AID 1519); conditions: Drosophila S3 cells, BODIPY lipid droplet/cell ratio, laser cytometry, cells loaded with oleic acid; for activity change, negative = inhibition: at 57.5 µM (top of the series)
How it was run: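 Cells seeded at 5,000 per well were treated with compounds over a concentration series and loaded with oleic acid (400 uM, as added). Lipid droplet fluorescence (488 nm excitation, 500-530 nm channel) was read by laser-scanning cytometry and normalized to 20 uM Triacsin C.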

[11] = Primary qHTS for small molecule stabilizers of the endoplasmic reticulum resident proteome: Secreted ER Calcium Modulated Protein (SERCaMP) assay (AID 1508630; active means well fitted curve in the direction sought with a large enough effect; an effect the other way counts as inactive or inconclusive; further: on the % scale 0 is the no-effect control and ±100 the full control effect); conditions: SH-SY5Y GLuc-SERCaMP (Gaussia luciferase released on ER calcium loss) secretion, thapsigargin, luminescence; series mostly up to 38.4 µM
How it was run: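 The SH-SY5Y reporter protocol was run at 3 concentrations up to 38.3 uM (primary) or 11 concentrations (follow-up): 16 h compound, 100 nM thapsigargin for 4 h, then extracellular luciferase luminescence.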

[12] = molecular target: Glucocorticoid receptor (Homo sapiens) (UniProt P04150); test: GR-GFP Redistribution (AID 450;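 active means compounds whose dose series gives a full or clear partial fitted curve of increased nuclear translocation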; further: potency means the concentration at half of the fitted maximal effect); conditions: U2OS GR-GFP nuclear translocation, laser cytometry, 2 h
[13] = molecular target: Cytochrome P450 2C19 (Homo sapiens) (UniProt P33261); test: qHTS Assay for Inhibitors and Substrates of Cytochrome P450 2C19 (AID 899; active means well fitted curve in the direction sought with a large enough effect; an effect the other way counts as inactive or inconclusive; further: potency means the concentration at half of the fitted maximal effect; nearly all actives have a fitted effect of over 60% in size); conditions: recombinant CYP2C19, luciferin-H EGE luminescence; series mostly up to 57.1 µM
Chain of Cytochrome P450 2C19 (Homo sapiens) (P33261 whole entry, looked up): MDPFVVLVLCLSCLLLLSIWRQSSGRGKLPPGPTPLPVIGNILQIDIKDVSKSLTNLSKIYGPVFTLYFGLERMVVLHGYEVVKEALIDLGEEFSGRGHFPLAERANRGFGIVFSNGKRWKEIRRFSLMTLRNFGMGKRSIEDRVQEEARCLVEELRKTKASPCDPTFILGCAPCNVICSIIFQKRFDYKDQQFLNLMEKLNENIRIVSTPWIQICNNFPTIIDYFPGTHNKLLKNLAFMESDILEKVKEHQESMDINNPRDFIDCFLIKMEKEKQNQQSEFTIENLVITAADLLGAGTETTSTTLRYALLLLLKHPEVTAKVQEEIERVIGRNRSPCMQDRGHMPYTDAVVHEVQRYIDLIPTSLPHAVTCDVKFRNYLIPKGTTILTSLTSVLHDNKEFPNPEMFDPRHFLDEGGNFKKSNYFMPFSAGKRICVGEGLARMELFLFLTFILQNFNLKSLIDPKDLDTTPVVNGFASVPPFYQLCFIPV
How it was run: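 5nM enzyme + 10uM Luciferin-H EGE (=KM), 50mM KPO4; cpd pin-transferred, 10 min 37C; NADPH regen, 60 min 37C; stopped w/ luciferin detection reagent, 20 min; luminescence. Normalized to 57uM ketoconazole (AC100).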

[14] = qHTS Assay for Identification of Small Molecule Agonists for Hypoxia Response Element Signaling Pathway (AID 914; active means well fitted activation curve with a large enough effect in the signal ratio, with a control signal flat, not every such curve was filed as active; the % refers to the signal ratio; further: potency means the concentration at half of the fitted maximal effect; on activation: % of control where 0% means no effect); conditions: ME-180 (cervical carcinoma) HRE-bla reporter, beta-lactamase ratio, CoCl2, 17 h; activation: stronger effect = higher value
How it was run: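 Cells were plated overnight, pin-dosed with compound in a titration series, co-stimulated with EC50 CoCl2 and incubated 17 hours at 37 degrees Celsius. CCF4 substrate was then loaded, and AC50 values came from the 460nm/530nm ratio.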

[15] = Confirmation and Secondary Assay for Modulators of Hemoglobin Beta Chain Splicing at IVS2 705 locus (AID 930; active means well fitted curve in the direction sought with a large enough effect; an effect the other way counts as inactive or inconclusive;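 further: HeLa cells stably expressing the EGFP-705 splicing reporter; GFP fluorescence per well restored by corrected splicing of the IVS2-705 intron in EGFP; % of control where 0% means no effect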); conditions: HeLa EGFP-705 splicing reporter, GFP fluorescence, 48 h; series mostly up to 38.3 µM
How it was run: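 Splice-correction reporter: EGFP cDNA split by beta-globin intron 2 bearing the 705 mutation, stably in HeLa. Compound incubation 2 days, 37C; fluorescent objects 5-250 µm summed per well.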

[16] = measured here: cell count channel max response
[17] = measured here: lipid channel max response

O=C(c1ccco1)N1CCC[C@@]2(CCN(C(c3ccccc3)c3ccccc3)C2)C1
-10.5%: max response [10, 16]
inactive: Potency [1] > 11.4 µM | activity change, negative = inhibition [2] -9.33% | activity, negative = inhibition [4] 3.09% | Potency [5] > 46 µM | Potency [6] | Potency [7] | Potency [8] | activity change, negative = inhibition [10] -15.2% | outcome [11]
-26.4%: max response [10, 17]
active: Potency [3] 25.1 µM | Potency [9] 3.16 µM

Cc1noc(C)c1-c1ccc2ncnc(NCc3ccccc3)c2c1
active: Potency [3] 3.16 µM | Potency [13] 7.94 µM | Potency [14] 3.16 µM
-2.04%: max response [10, 17]
inactive: Potency [1] > 11.4 µM | activity change, negative = inhibition [2] 21.4% | Potency [12] > 46 µM | Potency [5] > 46 µM | Potency [6] | Potency [8] | outcome [15] | activity change, negative = inhibition [10] -0.127% | outcome [11]
-0.875%: max response [10, 16]

Cc1noc(C)c1C(=O)N1CCC2(CCN(Cc3ccncc3)CC2)CC1
inactive: Potency [1] > 11.4 µM | activity change, negative = inhibition [2] 5.66% | Potency [3] | activity, negative = inhibition [4] -5.26% | Potency [5] > 46 µM | Potency [6] | Potency [7] | Potency [8] | activation [14] 14.4% | activity change, negative = inhibition [10] 4.47% | outcome [11]
0.0469%: max response [10, 16]
9.36%: max response [10, 17]

COC(=O)N1CCC2(CCCN(Cc3ccc(C#N)cc3)C2)CC1
active: Potency [9] 0.316 µM
inactive: Potency [1] > 11.4 µM | activity change, negative = inhibition [2] -3.68% | Potency [3] | activity, negative = inhibition [4] -2.36% | Potency [5] > 46 µM | Potency [6] | Potency [7] | Potency [8] | activity change, negative = inhibition [10] -1.17% | outcome [11]
13.4%: max response [10, 16]
12.9%: max response [10, 17]

CC(=O)N1CCC2(CCCN(Cc3ccccc3)C2)CC1
inactive: Potency [1] > 11.4 µM | activity change, negative = inhibition [2] -3.56% | Potency [3] | activity, negative = inhibition [4] 9.01% | Potency [5] > 46 µM | Potency [6] | Potency [7] | activity change, negative = inhibition [10] 2.49% | outcome [11]
active: Potency [9] 2.51 µM
-0.297%: max response [10, 16]
3.92%: max response [10, 17]

COc1ccccc1CN1CCCC2(CCN(C(=O)c3ccco3)CC2)C1
active: Potency [9] 2.51 µM
inactive: Potency [1] > 11.4 µM | activity change, negative = inhibition [2] -11.6% | Potency [3] | activity, negative = inhibition [4] -1.13% | Potency [5] > 46 µM | Potency [6] | Potency [7] | Potency [8] | activity change, negative = inhibition [10] 2.54% | outcome [11]
5.74%: max response [10, 16]
11.8%: max response [10, 17]

COc1ccccc1CN1CCC2(CC1)CCN(C(=O)c1cccn1C)CC2
active: Potency [9] 3.98 µM
inactive: Potency [1] > 11.4 µM | activity change, negative = inhibition [2] 6.08% | Potency [3] | activity, negative = inhibition [4] -5.76% | Potency [5] > 46 µM | Potency [6] | Potency [7] | activity change, negative = inhibition [10] -1.94% | outcome [11]
8.14%: max response [10, 16]
8.04%: max response [10, 17]

COCCn1c(=O)c(-c2cn(C)c3ccccc23)nc2cnc(Oc3ccc(OC)cc3)nc21
inactive: Potency [1] > 11.4 µM | activity change, negative = inhibition [2] 14.1% | Potency [12] > 46 µM | Potency [5] > 46 µM | Potency [7] | Potency [8] | activity change, negative = inhibition [10] -11.5% | outcome [11]
2.76%: max response [10, 16]
active: Potency [3] 2.51 µM | Potency [14] 3.16 µM
-6.23%: max response [10, 17]

CC(C)CN1CCCC2(CCN(C(=O)c3csnn3)CC2)C1
inactive: Potency [1] > 11.4 µM | activity change, negative = inhibition [2] 1.87% | Potency [3] | activity, negative = inhibition [4] -5.65% | Potency [5] > 46 µM | Potency [6] | Potency [7] | Potency [8] | activity change, negative = inhibition [10] 2.3% | outcome [11]
active: Potency [9] 5.01 µM
15.1%: max response [10, 16]
21%: max response [10, 17]

COc1ccccc1CN1CC2(CCN(C(=O)c3ccncc3)CC2)C1
inactive: Potency [1] > 11.4 µM | activity change, negative = inhibition [2] -0.483% | Potency [3] | activity, negative = inhibition [4] -1.82% | Potency [5] > 46 µM | Potency [6] | Potency [7] | Potency [8] | activity change, negative = inhibition [10] -2.12% | outcome [11]
-19.5%: max response [10, 16]
-17.3%: max response [10, 17]
active: Potency [9] 0.794 µM

COc1ccccc1CN1CCCC2(CCN(C(C)=O)CC2)C1
13%: max response [10, 17]
inactive: Potency [1] > 11.4 µM | activity change, negative = inhibition [2] 0.608% | activity, negative = inhibition [4] 9.98% | Potency [5] > 46 µM | Potency [6] | Potency [7] | activity change, negative = inhibition [10] 0.567% | outcome [11]
7.93%: max response [10, 16]
active: Potency [3] 25.1 µM | Potency [9] 3.16 µM

O=C(c1cc(C(F)(F)F)cc(C(F)(F)F)c1)N1CCC2(CCN(Cc3ccccc3)CC2)CC1
18.5%: max response [10, 16]
24.9%: max response [10, 17]
inactive: Potency [1] > 11.4 µM | activity change, negative = inhibition [2] 9.59% | Potency [3] | activity, negative = inhibition [4] -1.85% | Potency [5] > 46 µM | Potency [6] | Potency [7] | activation [14] 4.02% | activity change, negative = inhibition [10] 2.31% | outcome [11]

CS(=O)(=O)N1CCC2(CCCN(C(c3ccccc3)c3ccccc3)C2)CC1
16.2%: max response [10, 17]
inactive: Potency [1] > 11.4 µM | activity change, negative = inhibition [2] -6.2% | Potency [3] | activity, negative = inhibition [4] 12.1% | Potency [5] > 46 µM | Potency [6] | Potency [7] | Potency [8] | activity change, negative = inhibition [10] 2.84% | outcome [11]
13.3%: max response [10, 16]
active: Potency [9] 5.01 µM

O=C(c1csnn1)N1CCC2(CC1)CCN(c1ccncc1)CC2
10%: max response [10, 17]
6.68%: max response [10, 16]
inactive: Potency [1] > 11.4 µM | activity change, negative = inhibition [2] 0.494% | Potency [3] | activity, negative = inhibition [4] 0.543% | Potency [6] | Potency [7] | Potency [8] | activity change, negative = inhibition [10] 1.35% | outcome [11]
